From PubChem BioAssay
An excerpt weighted towards active compounds, which were near 2.2% of everything screened.
aSyn yeast inh = qHTS of alpha-syn Inhibitors; 0.14% of 370,000 active; Potency, µM (doses to about 46.1 µM), without a hit: at the top dose growth rescue (activation), hits mostly activators; AID 652106, 2013; Yeast expressing alpha-synuclein, growth rescue, BacTiter-Glo, 24 h; note: % of control where 0% means no effect; nearly all actives have a fitted effect of over 65% in size
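Rescue of yeast growth: cells expressing toxic alpha-synuclein, induced in galactose at OD600 0.02, incubated with compound 24 h at 30 C. ATP luminescence quantified growth; inhibitors of toxicity appear as activators.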
FUS suppressor = qHTS for Suppressors of FUS Proteinopathy: Primary screen using FUS-linked yeast assay; 0.24% of 390,000 active; Potency, µM (titrated, usually from 76.6 µM), most hits filed as activators; S. cerevisiae FUS-expressing, growth rescue, OD600, 24 h;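 note: plate controls were DMSO vehicle for no effect and reference control for full effect; nearly all actives have a fitted effect of over 55% in size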
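Restored growth of FUS-toxic S. cerevisiae, read as 600 nm absorbance after 24 h at 30C in galactose medium (starting OD 0.005). Controls CP55940 and DMSO.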
ERG-DNA inh = qHTS for Small Molecule Inhibitors of the ERG Ets/DNA interaction; Transcriptional regulator ERG (Homo sapiens), P11308; fluorescence polarization, His-ERG Ets domain / labelled DNA; Potency, µM (series often up to 76.9 µM), inactives show at the top dose FP activity, negative = inhibition, actives largely listed as inhibitors; 0.028% of 370,000 active; active = well fitted inhibition curve with a large enough effect in the polarisation, with a control signal flat; inconclusive = small, poorly fitted or top-dose-only effect, or effect the other way, or a change in a side signal; inactive = no such curve, though single readings can be large or run the other way; the % refers to the polarisation;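 note: polarization taken with two DNA probes labelled with fluorescein and Texas red; % of control where 0% means no effect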
Target sequence (P11308 whole entry, looked up, the tested form may be a part): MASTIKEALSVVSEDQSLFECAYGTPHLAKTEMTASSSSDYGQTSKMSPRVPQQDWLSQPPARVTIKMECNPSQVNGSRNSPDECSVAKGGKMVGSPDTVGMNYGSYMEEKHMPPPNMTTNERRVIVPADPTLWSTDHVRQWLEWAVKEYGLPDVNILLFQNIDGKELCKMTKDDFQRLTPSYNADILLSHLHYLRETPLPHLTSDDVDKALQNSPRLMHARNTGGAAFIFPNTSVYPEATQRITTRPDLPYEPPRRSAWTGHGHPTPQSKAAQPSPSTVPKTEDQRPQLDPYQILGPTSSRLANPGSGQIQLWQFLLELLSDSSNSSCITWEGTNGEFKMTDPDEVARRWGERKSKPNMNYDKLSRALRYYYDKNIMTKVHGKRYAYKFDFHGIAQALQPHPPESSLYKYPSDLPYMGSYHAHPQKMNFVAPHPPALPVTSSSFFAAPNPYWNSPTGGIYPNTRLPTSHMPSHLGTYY
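His-tagged ERG Ets domain (1 uM in the protein solution; 300mM KCl, 50mM Tris-HCl, 1mM EDTA, 1mM DTT, pH 7.5) received compound, then a probe mix of 5 nM fluorescein-DNA and 100nM Texas-615-DNA. Fluorescence polarization was read for both dyes.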
Mito fusion act = qHTS Assay for Small Molecule Inhibitors of Mitochondrial Division or Activators of Mitochondrial Fusion; S. cerevisiae fusion-defective mutant growth rescue, CellTiterGlo 48 h; Potency, µM (highest dose often 46.1 µM), inactives show top-dose growth rescue (activation), usual class: activators; 0.23% of 320,000 active; AID 485298, 2010; note: % of control where 0% means no effect; nearly all actives have a fitted effect of over 45% in size
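Growth-rescue viability read-out: after 48 h at the non-permissive 37C in glycerol/ethanol YPEG, yeast mitochondrial fusion mutants are measured by CellTiterGlo luminescence; compounds (23 nl pinned per well) restoring growth score as division inhibitors or fusion activators.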
TDP-43 yeast inh = qHTS of TDP-43 Inhibitors; TDP-43 expressing yeast growth rescue, BacTiter-Glo, 24 h; Potency, µM (highest dose often 46.1 µM), for inactives: at the highest dose growth rescue (activation), usual class: activators; 1.8% of 410,000 active; AID 652104, 2013; note: % of control where 0% means no effect; nearly all actives have a fitted effect of over 50% in size
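Growth rescue of TDP-43-toxic yeast measured as ATP luminescence (BacTiter-Glo). Cells grown to mid-log in raffinose, induced in galactose at OD600=0.02, exposed to compound 24 hr at 30 deg C.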
Abeta rescue = qHTS for compounds that reverse cellular toxicity of Amyloid beta (A-beta) peptide in yeast: Primary Screen; 0.063% of 410,000 active; AID 1347071, 2019; yeast expressing A-beta42, growth rescue, OD600, 48 h; response scale: 0% DMSO, 100% iron-clioquinol control; Potency, µM (series often up to 46.1 µM), usual class: activators; note: nearly all actives have a fitted effect of over 55% in size
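Yeast growth medium received pinned compounds, then yeast cells expressing toxic A-beta were added; plates incubated at 30 C for 48 hr. Growth read as absorbance at 600 nm, normalized to DMSO and equimolar FeCl3 plus clioquinol controls.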
Active calls of the source: *; i = inactive; ? = inconclusive; . = no result shown; [ ] = another dose, or the depositor's remark. Unless noted, calls come from the whole dose curve; as a rule, active = well fitted curve in the direction sought with a large enough effect; inconclusive = small, poorly fitted or top-dose-only effect, or another doubt; inactive = no such curve, though single readings can be large; an effect the other way counts as inactive or inconclusive. Potency is the fitted concentration of half-maximal effect.

SMILES	aSyn yeast inh	FUS suppressor	ERG-DNA inh	Mito fusion act	TDP-43 yeast inh	Abeta rescue
CCOC(=O)c1ccc(N=C2C(=S)N(c3ccc(C(=O)OCC)cc3)C(=N)N2/N=C/c2ccccc2)cc1	1%	28µM*	-6%	3%	0%	i
O=c1ccc(/C=C/c2ccccc2)nn1Cc1ccccc1	9%	i	12%	6%	20µM*	i
CC(=O)Nc1ccc(C(=O)CCl)cc1	-23%	i	3%	?	10µM*	i
COc1cc(/C=C(/C#N)c2ccccc2)ccc1Oc1ccc([N+](=O)[O-])cn1	0%	i	0%	?	-3%	i
O=S1(=O)c2ccc(Br)cc2OC[C@H](Cc2ccccc2)N1Cc1cn(CCC2OCCO2)nn1	.	i	.	.	.	.
CC(C)(C)c1ccc(C(=O)NNC(=S)NC(=O)c2cccnc2)cc1	11µM*	?	-12%	-47%	?	i
CCOC(=O)c1c(C)n(C)c2ccc(OCC(O)Cn3nc(C)c(Br)c3C)cc12 (centres undefined)	19%	?	4%	?	16µM*	i
COC(=O)C1CCN(C2CN(C3CCCCC3)S(=O)(=O)C2)CC1 (centres undefined)	0%	i	.	.	21%	i
Cc1ccc(C(=O)/C=C/Nc2cccc([N+](=O)[O-])c2)o1	25%	i	7%	-5%	27%	i
C=CCN1c2ccccc2C(=O)C(C)S1(=O)=O (centres undefined)	2%	i	-1%	.	20%	i
CCCCNC(=O)Cn1cnc2ccc(S(=O)(=O)N3CCC(C)CC3)cc2c1=O	1%	i	5%	-12%	-19%	i
COc1ccc2nc3oc(C(=O)N4CC(C)CC(C)C4)cc3cc2c1 (centres undefined)	8%	i	-10%	8%	13µM*	i
CN(CCO)c1ccc2c(c1)Oc1ccccc1CN(Cc1cn(Cc3ccc(F)cc3)nn1)S2(=O)=O	.	i	.	.	.	.
C[C@H]1[C@@H](O)CC[C@@]23CCCN2C(=O)CCC[C@@H]13	.	i	.	.	.	.
Cc1cc(Nc2ncc(Cl)cc2Cl)n(-c2ccccc2)n1	-27%	i	-4%	1%	7.1µM*	i
CCN(CC)C(=O)CCCOc1ccc(Cl)cc1Cl	16%	i	1%	2%	13µM*	i
Cc1ccc(CCNc2ncnc3onc(-c4ccc(Cl)cc4)c23)cc1	.	i	-9%	.	21%	i
CC(C)C(=O)N1CCC1(C)C(=O)NS(=O)(=O)c1cccs1 (centres undefined)	-1%	i	.	.	6%	i
Cc1c(C(=O)NCc2ccccc2Cl)sc2nc3n(c(=O)c12)CCC3	.	i	0%	.	18µM*	i
COc1ccc(N2CCN(C(=S)NC(=O)c3cccs3)CC2)c([N+](=O)[O-])c1	9%	i	1%	-8%	22µM*	?
Cc1cccc(NS(=O)(=O)c2ccc3c(c2)[C@H]2C=CC[C@H]2[C@@H](c2ccc(F)cc2)N3)c1	.	?	4%	.	1%[9.22 µM]	i
